Rab9 prom act: activates the Rab9 promoter; 320,000 compounds, 2.8% hits; Huh7 Rab9 promoter-luciferase reporter, luminescence, 24 h; Potency, µM (series often up to 9.22 µM), for inactives: at the top dose activation, negative = inhibition, hits mostly activators; further: % of control where 0% means no effect; nearly all actives have a fitted effect of over 60% in size
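Huh7 cells stably carrying a Rab9 promoter-luciferase reporter, 1500 cells per well in OP-MEM I with 10% FBS, treated with compound 24 hours at 37C. Luciferase activity read by luminescence after 10 minutes with Amplite reagent.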
NPC1 prom act: activates the NPC1 promoter; Potency, µM (series often up to 9.22 µM), for the others: top-dose activation, actives largely listed as activators; Huh7 NPC1 promoter luciferase reporter, 24 h; 320,000 compounds, 2.4% hits; further: % of control where 0% means no effect; nearly all actives have a fitted effect of over 60% in size
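Luminescence from an NPC1 promoter-driven luciferase reporter in stably transfected Huh7 cells was measured after 24 h compound treatment at 37 °C, followed by 10 min ambient incubation with luciferase detection reagent.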
ELG1 genotox: induces genotoxicity in HEK293T cells with luciferase-tagged ELG1; HEK293T ELG1-luciferase reporter, luminescence, 16 h; Potency, µM (titrated, usually from 46 µM), for the others: at the top dose activity change, positive = activation, most hits filed as activators; 330,000 compounds, 1.3% hits; further: % of control where 0% means no effect; nearly all actives have a fitted effect of over 60% in size
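Luminescence read-out: rising ELG1-luciferase signal, reflecting elevated ELG1 protein under genetic stress, flags genotoxic compounds. Cells were treated for 16 hr at 37 °C before ONE-Glo detection.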
SMN2 splice up: increases expression of the SMN2 splice variant. HEK293 SMN2-luciferase splicing reporter, luminescence, 30-36 h. Potency, µM (doses to about 46.1 µM), for inactives: at the highest dose activity change, positive = activation, most hits filed as activators. 210,000 compounds, 2.8% hits. AID 1458; further: % of control where 0% means no effect; nearly all actives have a fitted effect of over 55% in size
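HEK293 cells carry an SMN2 […]–luciferase reporter in which exon 7 inclusion puts luciferase in frame. Cells were plated 10-12 h before compound addition, then incubated 30-36 h at 37C. ONE-Glo luminescence was read; sodium butyrate at 4.5 mM final served as control.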
FLuc counter: inhibits or activates purified firefly luciferase, miR-21 counter-screen; purified FLuc, Km substrates, luminescence inhibition; Potency, µM (titrated, usually from 57.5 µM), without a hit: at the highest dose activity change, negative = inhibition, hits mostly inhibitors; 360,000 compounds, 6.9% hits; AID 588342;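 further: plate controls were vehicle for no effect and reference inhibitor for full effect; nearly all actives have a fitted effect of over 55% in size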
Target sequence (P08659 whole entry, looked up): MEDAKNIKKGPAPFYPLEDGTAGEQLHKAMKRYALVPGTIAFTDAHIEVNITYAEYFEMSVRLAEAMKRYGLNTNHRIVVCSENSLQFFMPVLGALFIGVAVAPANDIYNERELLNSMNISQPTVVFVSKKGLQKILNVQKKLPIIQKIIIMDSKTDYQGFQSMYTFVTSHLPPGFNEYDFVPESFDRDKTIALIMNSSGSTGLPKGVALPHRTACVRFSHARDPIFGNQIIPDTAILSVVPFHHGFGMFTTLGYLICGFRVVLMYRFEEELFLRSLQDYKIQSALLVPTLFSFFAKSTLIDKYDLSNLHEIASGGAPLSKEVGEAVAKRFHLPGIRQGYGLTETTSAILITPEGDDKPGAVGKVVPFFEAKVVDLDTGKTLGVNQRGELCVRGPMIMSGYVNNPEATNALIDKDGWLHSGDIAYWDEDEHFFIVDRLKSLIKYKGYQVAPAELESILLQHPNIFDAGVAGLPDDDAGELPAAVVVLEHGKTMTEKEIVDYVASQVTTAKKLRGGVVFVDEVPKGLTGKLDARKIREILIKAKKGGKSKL
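Purified P. pyralis luciferase (10nM final) with 10uM D-luciferin and 10uM ATP (Km levels) in 50mM Tris acetate pH 7.5, 10mM Mg acetate, 0.01% Tween-20, 0.05% BSA; qHTS 6-point titration, ~60 µM downward; luminescence read.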
Starred values were filed as active, the others as inactive; ? = inconclusive; . = not tested or not shown. Most compounds without a hit are left out; they make up all but 7.5% or so of the library. The call rests on the fitted dose curve; in most records, active means well fitted curve in the direction sought with a large enough effect; inconclusive means small, poorly fitted or top-dose-only effect, or another doubt; inactive means no such curve, though single readings can be large; an effect the other way counts as inactive or inconclusive. Potency means the concentration at half of the fitted maximal effect.

SMILES	Rab9 prom act	NPC1 prom act	ELG1 genotox	SMN2 splice up	FLuc counter
COc1ccc(-c2cc(C(C)=O)c(C)n2CCC(=O)NCc2ccc(F)cc2)cc1	.	.	.	.	5%
Cc1ccc(-n2ncc3c(N(C)C)ncnc32)cc1Cl	.	.	.	.	0.76µM*
O=C(O)c1ccccc1C(=O)Nc1ccc(-n2ccc(C(F)(F)F)n2)cc1	-6%	-8%	0%	.	?
COc1ccc(NC(=O)C(=O)c2cn(CC(=O)N3CCCC3)c3ccccc23)c(OC)c1	?	?	?	.	4.8µM*
Cc1ccc2[nH]c(=O)c(CN(Cc3ccccc3)C(=S)NCCCN(C)C)cc2c1	0.32µM*	0.32µM*	0.73µM*	.	0.76µM*
O=C(Nc1ccncc1)c1cc2ccccc2cc1O	1.4µM*	2µM*	?	.	1.7µM*
COc1ccccc1C(=O)COC(=O)/C=C/c1ccccc1	26%	26%	20%	.	13µM*
O=C(c1ccc2nc(N3CCOCC3)sc2c1)N1CCCC1	2%	1%	14%	-15%	3%
COCC(C)NC(=O)c1noc2c1CCc1cc(OC)ccc1-2 (configuration not stated)	2.5µM*	3.2µM*	?	10µM*	13µM*
O=S(=O)(c1cccc(-c2nc3n(n2)Cc2ccccc2-3)c1)N1CCCCC1	-2%	0%	-10%	-16%	?
c1ccc(CNc2ccc3ccccc3n2)nc1	?	2.2µM*	?	?	4.8µM*
O=c1c2ccccc2ncn1-c1ccc2c(c1)OCCO2	2.8µM*	?	?	2%	?
COc1ccc(-c2nc(-c3ccc(O)cc3O)cs2)cc1OC	?	16%	?	?	11µM*
CC(C)C(=O)N1c2nc(C(C)C)nn2C2(CCCCC2)[C@@H]2CCCC[C@@H]21	.	.	.	.	-8%
COC(=O)c1ccccc1NC(=O)c1c(O)c2c([nH]c1=O)CCCC2	3%	4%	2%	9%	21µM*
COc1ccc(/C=N/NC(=O)c2cc[n+]([O-])cc2)cc1	-6%	-3%	2%	.	?
CCCC(=O)Nc1nc(-c2ccc(OC)cc2)cs1	?	24%	?	?	?
CCN(CC)S(=O)(=O)c1cccc(NC(=O)COC(=O)CNC(=O)c2cccc(F)c2)c1	-6%	-1%	1%	.	-4%
CCNC(=S)NNC(=O)c1cc(C)nc2ccccc12	-8%	-3%	-1%	16%	-14%
O=C(O/N=C1\CCS(=O)(=O)c2sccc21)c1ccccc1	0%	-6%	2%	-11%	2.7µM*
Cc1ccc(C(=O)c2sc3nc4c(cc3c2N)CCC4)cc1	2.2µM*	1.8µM*	?	7.9µM*	?
O=C(Nc1ccccc1)c1cc2ccccc2o1	1.6µM*	2.8µM*	?	13µM*	1.2µM*
CNC(=O)c1ccc(-c2nc(-c3ccccc3)cs2)cc1	4µM*	?	?	16µM*	9.5µM*
O=C(O)c1cc(NN=C2c3ccccc3-c3ccccc32)ccc1Cl	0%	-3%	1%	.	?
COc1ccc(/C=C/C(=O)OCC(=O)NCCc2ccccc2)c(OC)c1	.	.	0%	.	.
SMILES	Rab9 prom act	NPC1 prom act	ELG1 genotox	SMN2 splice up	FLuc counter
C=CCOc1c(CNc2cccc(C(=O)O)c2)cccc1OC	?	?	?	?	15µM*
CC(C)(C)c1ccc(C(=O)NCCc2ccccc2)cc1	0.089µM*	0.35µM*	?	.	0.76µM*
CN(C)CCNC(=O)c1ccc2nc(Cc3ccccc3)oc2c1	.	.	.	.	-6%
COc1cccc(C(=O)Nc2nnc(-c3cccs3)s2)c1	3.2µM*	?	0.82µM*	5.6µM*	1.9µM*
CCCCOc1ccc(-c2nnc(-c3ccncc3)o2)cc1	4µM*	?	?	.	12µM*
CCc1ccc(-n2nc(C)c3c(C)cc(=O)n(CC(=O)Nc4ccccc4C(=O)OC)c32)cc1	.	.	.	.	-1%
CCOC(=O)c1[nH]c(C)c(CCC(=O)Nc2cc(Cl)ccc2C)c1C	.	.	.	.	-6%
